In the library only some 27% were active in any assay of this set; here they are far more common.
CYP2C19 inh: human CYP2C19 inhibition; CYP2C19 Supersomes, luciferin-H EGE luminescence, 30 min; hit rate 21% among 96,000; inhibition, % at 5 µM; P33261;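 active = CYP2C19 inhibition above a set limit at 5 µM in the primary screen, cut at about 50% in these data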
Cav3 T inh: human Cav3.2 channel inhibition, primary screen; O95180; Cav3.2-expressing cells, Fluo-4 calcium fluorescence FDSS; active compounds read low; B-score at 10 µM; hit rate 4% among 100,000; AID 449739;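 active = single-dose well whose peak fluorescence ratio is a statistical outlier from its plate by either plate-standardised score or position-corrected B-score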
CYP2C19 act: activators of human cytochrome P450 2C19; P33261; recombinant CYP2C19, luciferin-H EGE luminescence; active compounds read high; 0 = fully inhibited enzyme, 1 = untreated enzyme; activation factor at 5 µM; 96,000 tested, under 10 active; AID 1025;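 active = activation factor of at least 2 at 5 µM in the primary screen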
CYP2C9 inhib: human CYP2C9 inhibition. inhibition, % at 5 µM. hit rate 20% among 96,000. CYP2C9 Supersomes, luciferin-H conversion, luminescence. P11712;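 active = blocking of liver enzyme CYP2C9 beyond about 50% at 5 µM, limit read from the data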
CYP2C9 act: activators of human CYP2C9; AID 1024; activation factor at 5 µM; hit rate 1.4% among 96,000; recombinant CYP2C9, luciferin-H conversion, luminescence; active compounds read high; factor 1 = untreated enzyme, 0 = blocked;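 active = activation factor of 2 or more for CYP2C9 at a 5 µM dose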
Of the large screens only hits and unclear results are named; the others gave an inactive call.

CNC(=O)c1cc2c(=O)n3cccc(C)c3nc2n(C(C)C)c1=N	none
CCOC(=O)C1CCCN(Cc2ccccc2C)C1 (centres undefined)	CYP2C19 inh 88
O=C(Nc1sc2c(c1C(=O)NCc1cccnc1)CCCC2)c1ccco1	CYP2C19 inh 78, CYP2C9 inhib 95
Cc1ccc(S(=O)(=O)CCCS(=O)(=O)c2ccc(C)cc2)cc1	CYP2C19 inh 52
CCO[C@@H]1OC(C(=O)NCc2ccccc2)=C[C@H](c2ccc(C(F)(F)F)cc2)[C@H]1CCCO	none (no result: CYP2C19 inh, CYP2C19 act, CYP2C9 inhib, CYP2C9 act)
CCOC(=O)N1CCC(NC(=O)C2CCN(S(=O)(=O)N3CCC(C)CC3)CC2)CC1	none
CCn1c(SCC(=O)NCc2ccccc2)nnc1-c1ccccc1O	CYP2C19 inh 57, CYP2C9 inhib 52
COC(=O)c1ccc(CSc2n[nH]c(=S)s2)o1	CYP2C9 inhib 58
CCOC(=O)CSC(C)C(=O)Nc1nnc(C(C)C)s1 (centres undefined)	none (no result: CYP2C19 inh, CYP2C19 act, CYP2C9 inhib, CYP2C9 act)
O=C(O)C1=C[C@H](C2CC2)C[C@H](OCCCCO)O1	none (no result: CYP2C19 inh, CYP2C19 act, CYP2C9 inhib, CYP2C9 act)

From PubChem
